Laboratory results published in PubChem BioAssay AID1745853 (National Center for Advancing Translational Sciences (NCATS), 2022).
The whole screen tested about 25,000 compounds, of which about 970 (3.9%) were called active. Not shown: some 8% with an inconclusive outcome. No rule for the calls is given here. This excerpt belongs to a sample that is enriched for actives.

What was measured:
Assay in all cases: Primary Screen for Target Class Profiling of Small Molecule Inhibitors of Methyltransferases
[1] = molecular target: Catechol O-methyltransferase (Homo sapiens) (UniProt P21964); conditions: purified enzyme, MTase-Glo SAH luminescence; activity change, negative = inhibition: at 40 µM, stronger effect = lower value; outcome: 40 uM
Summary of the method: (§1)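 Each enzyme was assayed with SAM and its substrate. SAH formation detected by MTase-Glo luminescence; single-point 40 uM screen[…].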

[2] = molecular target: Glycine N-methyltransferase (Homo sapiens) (UniProt Q14749); conditions: purified enzyme, MTase-Glo SAH luminescence; measured here: GNMT inhibition; at 40 µM; stronger effect = lower value
Summary of the method: as §1

[3] = molecular target: Guanidinoacetate N-methyltransferase (Homo sapiens) (UniProt Q14353); conditions: purified enzyme, MTase-Glo SAH luminescence; measured here: GAMT inhibition; at 40 µM; stronger effect = lower value
Summary of the method: as §1

[4] = molecular target: Histamine N-methyltransferase (Homo sapiens) (UniProt P50135); conditions: purified enzyme, MTase-Glo SAH luminescence; measured here: HNMT inhibition; at 40 µM; stronger effect = lower value
Summary of the method: as §1

[5] = molecular target: Nicotinamide N-methyltransferase (Homo sapiens) (UniProt P40261); conditions: purified enzyme, MTase-Glo SAH luminescence; measured here: NNMT inhibition; at 40 µM; stronger effect = lower value
Summary of the method: as §1

[6] = molecular target: Phenylethanolamine N-methyltransferase (Homo sapiens) (UniProt P11086); conditions: purified enzyme, MTase-Glo SAH luminescence; measured here: PNMT inhibition; at 40 µM; stronger effect = lower value
Summary of the method: as §1
% is scaled to controls: 0 for no effect and ±100 for the full control effect.

Sequence of Phenylethanolamine N-methyltransferase (Homo sapiens) (P11086 whole entry, looked up): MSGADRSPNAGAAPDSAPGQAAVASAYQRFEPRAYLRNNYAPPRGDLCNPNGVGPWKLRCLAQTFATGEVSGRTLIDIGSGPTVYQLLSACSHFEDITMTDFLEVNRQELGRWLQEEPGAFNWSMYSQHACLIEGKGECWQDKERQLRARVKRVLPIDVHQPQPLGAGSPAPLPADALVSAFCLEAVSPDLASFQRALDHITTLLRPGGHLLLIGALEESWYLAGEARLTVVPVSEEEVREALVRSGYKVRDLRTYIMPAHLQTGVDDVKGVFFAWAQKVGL
Sequence of Glycine N-methyltransferase (Homo sapiens) (Q14749 whole entry, looked up): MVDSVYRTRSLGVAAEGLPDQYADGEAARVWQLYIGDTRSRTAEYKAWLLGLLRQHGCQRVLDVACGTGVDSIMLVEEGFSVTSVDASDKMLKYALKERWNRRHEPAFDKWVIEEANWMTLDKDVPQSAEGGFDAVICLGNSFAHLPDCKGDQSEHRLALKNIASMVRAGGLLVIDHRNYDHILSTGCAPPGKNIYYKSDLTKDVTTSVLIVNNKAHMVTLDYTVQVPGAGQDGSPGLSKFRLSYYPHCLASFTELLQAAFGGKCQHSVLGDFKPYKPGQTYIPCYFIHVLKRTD
Sequence of Histamine N-methyltransferase (Homo sapiens) (P50135 whole entry, looked up): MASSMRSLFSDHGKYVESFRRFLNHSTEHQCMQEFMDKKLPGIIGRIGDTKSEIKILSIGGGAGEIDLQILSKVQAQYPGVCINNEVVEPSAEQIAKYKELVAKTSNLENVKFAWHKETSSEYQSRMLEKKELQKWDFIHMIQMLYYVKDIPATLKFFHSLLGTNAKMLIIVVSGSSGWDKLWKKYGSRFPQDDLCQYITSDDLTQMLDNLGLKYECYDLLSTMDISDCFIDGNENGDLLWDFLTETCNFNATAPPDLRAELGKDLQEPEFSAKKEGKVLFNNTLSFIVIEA
Sequence of Catechol O-methyltransferase (Homo sapiens) (P21964 whole entry, looked up): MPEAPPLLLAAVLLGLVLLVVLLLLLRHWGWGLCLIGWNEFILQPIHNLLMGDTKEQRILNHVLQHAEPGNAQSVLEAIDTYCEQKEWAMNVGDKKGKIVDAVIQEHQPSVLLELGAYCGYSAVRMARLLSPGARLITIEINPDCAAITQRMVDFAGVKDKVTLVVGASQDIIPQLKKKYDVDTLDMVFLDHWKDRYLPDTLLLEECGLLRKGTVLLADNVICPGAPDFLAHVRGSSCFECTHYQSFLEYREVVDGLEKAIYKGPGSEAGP
Sequence of Nicotinamide N-methyltransferase (Homo sapiens) (P40261 whole entry, looked up): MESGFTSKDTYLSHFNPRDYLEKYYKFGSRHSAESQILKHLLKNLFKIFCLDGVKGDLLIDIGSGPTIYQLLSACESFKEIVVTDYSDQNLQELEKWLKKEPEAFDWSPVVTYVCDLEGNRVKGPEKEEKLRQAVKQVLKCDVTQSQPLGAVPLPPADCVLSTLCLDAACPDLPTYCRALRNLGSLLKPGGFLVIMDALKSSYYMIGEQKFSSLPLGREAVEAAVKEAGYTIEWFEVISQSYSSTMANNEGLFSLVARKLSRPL

| Compound | activity change, negative = inhibition [1] | activity change, negative = inhibition [2] | activity change, negative = inhibition [3] | activity change, negative = inhibition [4] | activity change, negative = inhibition [5] | activity change, negative = inhibition [6] |
| --- | --- | --- | --- | --- | --- | --- |
| COc1ccc(NC(=O)c2ccc(-c3ccc(C(=N)N)cc3C)cc2)cc1N1CCN(C)CC1 | -7.6% (active) | -8.27% | -7.77% | -66.3% | -22.1% | -8.76% |
| Cc1cc(Nc2cc(N3CCN(C)CC3)nc(Sc3ccc(NC(=O)C4CC4)cc3)n2)n[nH]1 | -3.15% (active) | -71.8% | 5.06% | -13.3% | -11.1% | -0.531% |
| CCn1ccnc1CN(C)C(=O)c1cc(COc2ccccc2F)[nH]n1 | 4.03% (inactive) | -2.18% | -0.135% | -1.52% | -4% | -1.63% |
| Cc1cnc(-c2ccncc2)n1CCN | -5.2% (inactive) | -4.08% | -7.5% | -1.23% | -6.93% | -8.39% |
| COc1ccccc1CCN1C(=O)c2ccc(-c3ccco3)n2CC1(C)C(=O)NC1CCCCCC1 (configuration not stated) | -0.859% (inactive) | -4.07% | 0% | -1.27% | -3.86% | -2.83% |
| COc1ccc(NC(=O)CSc2nnc3n(CCCOC(C)C)c(=O)c4ccccc4n23)cc1 | 6.36% (inactive) | 1.3% | 1.9% | 7.77% | 6.56% | 5.87% |
| O=C(C1CC1)N1CCn2c(nn(-c3ccc(F)cc3)c2=O)C1 | -5% (inactive) | -3.41% | -8.31% | -2.04% | -9.2% | -5.36% |
| CCC(=O)N1Cc2ccccc2OC2(CCN(C(C)C)CC2)C1 | -1.54% (inactive) | -3.35% | -0.819% | 0.171% | -3.98% | -4.26% |
| COc1ccc(OC)c(CCNC(=O)CCn2ccc3cc(S(=O)(=O)N4CCCC4)ccc32)c1 | 1.88% (inactive) | 1.91% | 4.56% | 3.65% | -0.408% | 0.497% |
| COc1ccccc1CNC(=O)c1nn(CC2CC2)c2c1CNCC2 | -8.87% (inactive) | -6.08% | -7.04% | -9.87% | -14.1% | -12.2% |
| Cn1c(=O)c2ccc(C(=O)NC3CCCCC3)cc2n2c(SCc3cccc(Cl)c3)nnc12 | 2.97% (inactive) | 2.72% | 0.691% | 2.66% | 1.84% | 5.9% |
| O=C(CCc1nnc2n(Cc3ccc(Cl)cc3)c(=O)c3ccccc3n12)N1CCN(c2ccccc2F)CC1 | -4.23% (inactive) | -7.84% | 3.64% | -1.5% | -3.97% | -4.97% |
| CCCN1C(=O)c2cc3sccc3n2CC1(C)C(=O)NC1CCC(C)CC1 (configuration not stated) | 0.545% (inactive) | 0.536% | 4.2% | -0.49% | 0.936% | -2.48% |
| CCNC(=O)C#Cc1ccc2c(C(=Nc3ccc(CN(C)C)cc3)c3ccccc3)c(O)[nH]c2c1 | -18.4% (active) | -35.9% | -5.11% | -64.7% | -34.2% | -13.1% |
| O=C1Nc2ccc(O)cc2O[C@H]1O[C@@H]1O[C@H](CO)[C@@H](O)[C@H](O)[C@H]1O | 2.34% (inactive) | 1.1% | 7.9% | 2.99% | -5.97% | 2.07% |
| CN1C(=O)c2cc(C(=O)N3CCN(Cc4ccccc4)CC3)nn2CC1(C)C(=O)NCc1ccccc1 (configuration not stated) | 1.23% (inactive) | 5.09% | 0.749% | 4.84% | 6.08% | -8.04% |
| CCCCOc1ccc(CNC(=O)c2cc3n(n2)CC(C)(C(=O)NCc2ccccc2)N(C)C3=O)cc1 (configuration not stated) | 6.54% (inactive) | 8.47% | 0.793% | 9.19% | 11.5% | 7.21% |
